# Rows were chosen to be rich in hits. Some 12% of all compounds tested hit in one or more screens of this group.
# L3MBTL1 inh = inhibitors of human L3MBTL1; Q9Y468; AlphaScreen L3MBTL1–H3K9me1 peptide binding; Potency, µM (top dose mostly 57.1 µM), inactives show at the top dose activity, negative = inhibition, actives largely listed as inhibitors; 230,000 tested, 0.66% active; also: % is scaled to controls: 0 for no effect and ±100 for the full control effect; nearly all actives have a fitted effect of over 60% in size
#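 First, the protein-peptide complex forms for 30 min at room temperature (L3MBTL1 50 nM, biotinylated H3K9me1 peptide 75 nM). Next, compounds are pin-transferred and incubated 30 min. Finally, AlphaScreen beads are added and read after 30 min.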
# HP1b chromo inh = inhibitors of HP1-beta chromodomain binding to methylated histone tails | P83916 | AlphaScreen HP1-beta / biotin-H3K9me3 peptide binding | Potency, µM (highest dose often 114 µM), inactives show top-dose activity change, negative = inhibition, hits mostly inhibitors | 390,000 tested, 0.56% active; also: nearly all actives have a fitted effect of over 70% in size
# Target sequence (P83916 whole entry, looked up): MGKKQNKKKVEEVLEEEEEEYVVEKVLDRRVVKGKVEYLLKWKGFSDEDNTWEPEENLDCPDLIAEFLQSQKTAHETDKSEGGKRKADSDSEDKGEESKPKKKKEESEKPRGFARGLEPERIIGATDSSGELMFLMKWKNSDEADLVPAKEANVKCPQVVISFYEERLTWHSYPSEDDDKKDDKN
#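 AlphaScreen: HP1-beta (50 nM) preformed 30 min with biotin-H3(1-18)K9me3 peptide (50 nM) in PBS pH 7.4, 0.01% Tween-20. Compound added for 30 min at RT, then streptavidin donor/nickel chelate acceptor beads (10 ug/mL) for 30 min.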
# BAZ2B block = BAZ2B (human) inhibition | Potency, µM (doses to about 114 µM), inactives show at the highest dose activity change, negative = inhibition, usual class: inhibitors | AlphaScreen BAZ2B-H3K14Ac peptide displacement | 360,000 tested, 4.4% active | AID 504333 | Q9UIF8; also: % is scaled to controls: 0 for no effect and ±100 for the full control effect; nearly all actives have a fitted effect of over 60% in size
#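 Complex of BAZ2B and biotin-H3K14Ac (50 nM apiece) forms over 30 min at RT, then faces library compounds up to 110 uM for another 30 min; AlphaScreen beads added, 20 min dark incubation, luminescence read.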
# Sfp PPTase inh = Sfp phosphopantetheinyl transferase inhibition; Q9F4F7; Biochemical Sfp PPTase activity, qHTS; Potency, µM, for the others: largest response in the series, negative = inhibition, usual class: inhibitors; 310,000 tested, 3.5% active; AID 1490;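 also: the enzyme is Sfp with the accession as filed and its product quenches rhodamine fluorescence; 0% = enzyme reaction without inhibitor and -100% = no enzyme wells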
#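 Step 1, compound plus 15 nM Sfp-PPTase, 15 min, room temperature. Step 2, add rhodamine-CoA (5 uM) and BHQ-2-YbbR (12.5 uM). Step 3, read 525/598 nm fluorescence at 0 and 30 min.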
# G9a block = G9a (human) methyltransferase inhibition; G9a H3K9 monomethylation, AlphaScreen, 2 h; Potency, µM (highest dose often 102 µM), for inactives: at the top dose activity, negative = inhibition, actives largely listed as inhibitors; 350,000 tested, 8.8% active; AID 504332; also: % is scaled to controls: 0 for no effect and ±100 for the full control effect; nearly all actives have a fitted effect of over 75% in size
# Target sequence (Q96KQ7 913-1193 limits assumed): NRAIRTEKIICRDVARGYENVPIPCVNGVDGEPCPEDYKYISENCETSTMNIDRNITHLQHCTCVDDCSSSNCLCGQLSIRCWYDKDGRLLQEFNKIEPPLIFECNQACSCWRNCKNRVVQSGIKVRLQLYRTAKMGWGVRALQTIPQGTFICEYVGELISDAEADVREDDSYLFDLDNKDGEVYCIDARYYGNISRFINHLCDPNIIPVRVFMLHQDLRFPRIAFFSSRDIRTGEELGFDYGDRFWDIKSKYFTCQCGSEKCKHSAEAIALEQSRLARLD
#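 Using a bead-based AlphaScreen, monomethylated H3K9 product from 2 h room-temperature reactions (G9a 20 nM, peptide 500 nM, SAM 20 uM) was detected with 0.5 ug/mL rabbit anti-H3K9me1 antibody.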
# JMJD2A Tudor inh = blocks the human JMJD2A Tudor domain. O75164. AlphaScreen JMJD2A-Tudor / H3K4me3 peptide binding. Potency, µM (doses to about 114 µM), for inactives: top-dose activity change, negative = inhibition, hits mostly inhibitors. 390,000 tested, 4.4% active; also: % is scaled to controls: 0 for no effect and ±100 for the full control effect; nearly all actives have a fitted effect of over 50% in size
# * marks the source's active call; other numbers are inactive results; ? = inconclusive; nt = no result shown; ! = not active in a repeat; [ ] = another dose, or the depositor's remark. Calls follow the shape of the dose curve; as a rule, active = well fitted curve in the direction sought with a large enough effect; inconclusive = small, poorly fitted or top-dose-only effect, or another doubt; inactive = no such curve, though single readings can be large; an effect the other way counts as inactive or inconclusive. Potency is read from the fitted curve at half-maximal effect.
SMILES,L3MBTL1 inh,HP1b chromo inh,BAZ2B block,Sfp PPTase inh,G9a block,JMJD2A Tudor inh
C=C(CC)C(=O)c1ccc(OCC(=O)O)c(Cl)c1Cl,2%,18%,-30%,20µM*!,71µM*,-29%
O=C(CN1CCN(c2ccccc2O)CC1)Nc1ccc2c(c1)CCC2,0%,-12%,-9%,6%,71µM*,?
CCOC(=O)Nc1sc(=S)n(C)c1C,0%,-7%,9%,16µM*,13µM*,-9%
Cc1cccc(N(CC(N)=O)C2SC(=O)N(Cc3cccc(C(=O)O)c3)C2=O)c1 (stereo not given),nt,25%,6%,nt,-4%[59 µM],-12%
COc1cc(O)c(C(CCN2CCCCC2)c2ccc(N(C)C)cc2)c(OC)c1 (stereo not given),nt,?,?,-18%,?,40µM*
CC1=C/C(=C(/c2cc(C)c(O)c(Br)c2)c2ccccc2S(=O)(=O)O)C=C(Br)C1=O,nt,32µM*,18µM*,-21%,3%[2.33 µM],?
O=C(NCCNC(=O)c1ccccc1Cl)c1ccco1,nt,-3%,16%,15%,50µM*,79µM*
CC(=O)Oc1ccc(C(=O)[C@H]2[C@H]3C(=O)N(c4ccccc4)C(=O)[C@H]3[C@@H]3C=CC=NN32)cc1,-2%,11%,-27%,?,4.5µM*,-34%
OCCCn1c(CCNc2nc(-c3ccc(Cl)cc3)cs2)nc2cc(C(F)(F)F)ccc21,nt,24%,nt,nt,nt,-27%
COc1cccc([C@@H]2Oc3ccc(OC)cc3/C(=N/O[C@@H](C)c3cc(-c4c(C)cc(C)cc4C)no3)[C@@H]2O)c1,nt,nt,nt,4%,nt,nt
COc1ccc(C(=O)[C@H]2[C@H]3C(=O)N(c4ccccc4)C(=O)[C@H]3C3C=CC=NN32)cc1 (stereo not given in full),nt,-19%,-31%,?,?,?
CC(=O)c1ccccc1OCC(O)CN1CCN(c2ccccn2)CC1 (stereo not given),nt,30%,-30%,5%,nt,-22%
O=C(/C=C/c1ccco1)Nc1ccc(C(=O)N2CCOCC2)cc1,-11%,-13%,?,-52%,?,-29%
CCN1CCc2c(sc(N)c2C(N)=O)C1,11%,-37%,4%,50µM*,?,?
Cc1cc(OC(C)C(=O)NCCCN2CCOCC2)ccc1Cl (stereo not given),nt,39%,-18%,8%,51%,-2%
Cc1ccc2nc(Cl)c3cc(C(=O)N(C)C4CCCCC4)sc3c2c1,nt,35%,-1%,nt,11%[59 µM],-2%
COc1cccc(C(=O)Nc2ccc(C(=O)O)cc2)c1,18%,29%,6%,-5%,-40%,-9%
Cc1ccc(C)c(N2CCN(C(=O)c3ccc4nc(-c5ccco5)c(-c5ccco5)nc4c3)CC2)c1,-13%,-14%,?,20µM*,-8%[0.0925 µM],-29%
Cc1ccc(S(=O)(=O)NN2C(=O)c3ccccc3NC2c2ccccc2F)cc1 (stereo not given),nt,41%,50µM*,9%,6%,-5%
Cc1ccc(NC(=O)CSc2nc(-c3cccs3)nc3cc(=O)[nH]n23)cc1,nt,21%,79µM*,nt,23%[59 µM],-21%
FC(F)(F)c1cccc(-c2nnc3ccc(C(F)(F)F)cn23)c1,1%,8%,-34%,20%,35µM*,-13%
COc1cc(OC)cc(C(=O)Nn2cc(C(=O)Nc3ccccc3F)c3ccccc3c2=O)c1,-6%,10%,-34%,6%,-14%,-18%
CN(C)CCCn1c2c(c(SCC(=O)Nc3cccc4ccccc34)nc1=O)CCCC2,-2%,19%,3%,nt,40µM*,-5%
CCOC(=O)c1[nH]c(C)c(CC(C)C)c1C,-5%,10%,-13%,-3%,10%,-21%
Cc1cc(C)c2cc(CN(Cc3ccco3)C(=S)NCC3CCCO3)c(=O)[nH]c2c1 (stereo not given),-7%,-7%,?,20µM*,nt,-33%
O=C(COC(=O)c1ccco1)NCCc1ccc(Cl)cc1,-1%,38%,-2%,nt,-5%[12.7 µM],8%
CCCCCCCCCCOC(=O)Cn1c(COc2ccccc2OC)[n+](C)c2ccccc21,4%,47%,-17%,45µM*,14%,-24%
Cc1ccccc1N1CC(C(=O)Nc2ccc(S(=O)(=O)NCC3CCCO3)cc2)CC1=O (stereo not given),nt,6%,0%,3%,-3%,89µM*
